Test [1] in a line: Nuclear factor erythroid 2-related factor 2/antioxidant responsive element (Nrf2/ARE) small molecule agonists: qHTS cell viability counter screen in human keratinocytes (AID 1919968; active = well fitted curve in the direction sought with a large enough effect in the repeat runs; an effect the other way counts as inactive or inconclusive; note: nearly all actives have a fitted effect of over 55% in size). The method in brief:
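CellTiter-Fluor fluorescence, read 1 h after reagent, gave viability in the same wells as the ARE-luciferase assay. KeratinoSens cells (1,500/well) had 23 h compound exposure at 37 C/5% CO2 following 5 h plating.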

Test [2] is described as follows: Nuclear factor erythroid 2-related factor 2/antioxidant responsive element (Nrf2/ARE) small molecule agonists: luciferase reporter gene qHTS assay in human keratinocytes (AID 1919969). Note: nearly all actives have a fitted effect of over 35% in size. Note: potency is the fitted concentration of half-maximal effect. Background: In a reporter assay the amount or activity of a reporter protein is the signal.
For test [3], the target named is Gonadotropin-releasing hormone receptor (Homo sapiens) (UniProt P30968). As to the kind of experiment: Human gonadotropin-releasing hormone receptor (GnRHR) small molecule agonists, calcium flux assay in GnRHR-HEK293 cells (AID 1920063). Note: nearly all actives have a fitted effect of over 35% in size. The method in brief: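 Agonist mode: compounds at 15 concentrations, in triplicate, went onto calcium dye-loaded GnRHR-HEK293 cells. Intracellular calcium was then followed as 480/540 nm fluorescence at 1 s intervals over 3 min.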
Gonadotropin-releasing hormone receptor (Homo sapiens), sequence (P30968 whole entry, looked up): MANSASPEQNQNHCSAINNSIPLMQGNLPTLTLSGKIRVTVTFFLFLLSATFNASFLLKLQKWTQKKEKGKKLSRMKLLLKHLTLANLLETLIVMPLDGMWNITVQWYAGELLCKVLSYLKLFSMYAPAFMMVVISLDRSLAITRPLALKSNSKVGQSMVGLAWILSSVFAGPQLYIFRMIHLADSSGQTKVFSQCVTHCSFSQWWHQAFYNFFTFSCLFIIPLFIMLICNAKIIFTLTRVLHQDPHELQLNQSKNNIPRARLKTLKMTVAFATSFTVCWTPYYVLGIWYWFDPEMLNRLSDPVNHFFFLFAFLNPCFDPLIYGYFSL

The target of test [4] is KiSS-1 receptor (Homo sapiens) (UniProt Q969F8). As to the kind of experiment: Human kisspeptin (KISS1R) small molecule agonists, calcium flux assay in KISS1R-HEK293 cells (AID 1920064; active = well fitted curve in the direction sought with a large enough effect in the repeat runs; an effect the other way counts as inactive or inconclusive). The method in brief: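 Agonist mode: intracellular calcium rise tracked at 1 s intervals over 3 min (480/540 nm) immediately after compound addition to dye-loaded KISS1R-HEK293 stable cells. Each compound tested at 15 concentrations in triplicate.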
KiSS-1 receptor (Homo sapiens), sequence (Q969F8 whole entry, looked up): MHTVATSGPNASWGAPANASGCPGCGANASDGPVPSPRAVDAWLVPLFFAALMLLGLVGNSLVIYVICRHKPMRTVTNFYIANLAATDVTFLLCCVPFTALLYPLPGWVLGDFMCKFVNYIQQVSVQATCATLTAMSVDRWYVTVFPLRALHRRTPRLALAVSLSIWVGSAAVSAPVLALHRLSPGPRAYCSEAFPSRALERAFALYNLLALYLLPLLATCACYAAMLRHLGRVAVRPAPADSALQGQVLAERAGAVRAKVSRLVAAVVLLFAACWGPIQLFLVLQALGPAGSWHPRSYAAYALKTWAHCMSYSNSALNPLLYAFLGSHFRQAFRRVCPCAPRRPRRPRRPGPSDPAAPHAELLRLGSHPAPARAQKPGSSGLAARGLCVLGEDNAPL

Test [5] is described as follows: G protein-coupled receptor (GPCR) small molecule agonists, calcium flux assay: HEK293 wild type cell line counter screen (AID 1920065). The method in brief:
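Calcium flux counter screen: compound added in agonist mode at 15 concentrations in triplicate to dye-loaded parental HEK293 cells. Fluorescence (480/540) read kinetically for 3 min; ATP served as positive control.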
For orientation: A change in cytosolic calcium serves as a functional read-out for many receptors and channels.

Test [6] is described as follows: p53 small molecule agonists, cell-based qHTS assay with human liver microsomes: qHTS cell viability counter screen (AID 1963579). Note: nearly all actives have a fitted effect of over 45% in size. Note: potency is the fitted concentration of half-maximal effect. The method in brief: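 Viability of p53RE-bla cells is measured as CellTiter-Glo luminescence following a 16 h, 37 C incubation with compound, liver microsomes from human donors and NADPH.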
Test [7] is described as follows: p53 small molecule agonists, cell-based qHTS assay with rat liver microsomes: qHTS cell viability counter screen (AID 1963580). Note: nearly all actives have a fitted effect of over 45% in size. The method in brief:
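Counter screen for cytotoxicity under metabolic activation: rat liver microsomes and NADPH, 0.5 mg/mL final each, added with compounds to p53RE-bla HCT-116 cells; 16 h at 37 C, then ATP luminescence read.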
Background: qHTS replaces the single test concentration by a dilution series.

Test [8] in a line: p53 small molecule agonists, cell-based qHTS assay: qHTS cell viability counter screen (AID 1963581). Note: nearly all actives have a fitted effect of over 45% in size. The method in brief:
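Counter screen read by CellTiter-Glo luminescence (ATP content, 30 min at room temperature), run in the same wells as the beta-lactamase reporter read. HCT-116 p53RE-bla cells saw compounds for 16 h at 37 C.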

The target in test [9] is 5-hydroxytryptamine receptor 2A (Homo sapiens) (UniProt P28223). The test is described as follows: 5-hydroxytryptamine receptor 2A (HTR2A) small molecule antagonists, cell-based qHTS assay (AID 1963586). Note: nearly all actives have a fitted effect of over 45% in size. The method in brief:
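CHO cells stably expressing human HTR2A were plated for 18 h at 37 C, then loaded with calcium dye for 1 h. Compounds were preincubated 5 min at room temperature before DOI (4 nM solution) was added. Kinetic fluorescence was read for 3 min.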

Test [10] has the same target. As to the kind of experiment: 5-hydroxytryptamine receptor 2A (HTR2A) small molecule agonists, cell-based qHTS assay (AID 1963587). Note: nearly all actives have a fitted effect of over 30% in size. The method in brief:
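HTR2A-CHO cells, plated 18 h at 37 C/5% CO2, dye-loaded 1 h at 37 C; compounds in DMSO added by pin tool (agonist mode). Intracellular calcium flux read as kinetic fluorescence on FDSS over 2 min at 1 s intervals.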

Test [11] has as its target Muscarinic acetylcholine receptor M1 (Homo sapiens) (UniProt P11229). As to the kind of experiment: Cholinergic receptor muscarinic 1 (CHRM1) small molecule antagonists, cell-based qHTS assay (AID 1963588). Note: nearly all actives have a fitted effect of over 40% in size. The method in brief:
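Compounds were tested at 15 concentrations in three independent runs. Dye-loaded CHRM1-CHO cells were exposed 5 min at room temperature before stimulation by acetylcholine added at 50nM. Intracellular calcium was read kinetically on FDSS for 3 min.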

Test [12] shares this target. As to the kind of experiment: Cholinergic receptor muscarinic 1 (CHRM1) small molecule agonists, cell-based qHTS assay (AID 1963589). Note: nearly all actives have a fitted effect of over 35% in size. The method in brief: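 Agonist-mode calcium-flux screen: compounds at 15 concentrations, three independent runs, were pin-transferred onto dye-loaded human CHRM1-CHO cells. Fluorescence was then recorded kinetically every second over minutes.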

Test [13] in a line: cAMP Responsive Elements (CRE) small molecule agonists, cell-based qHTS assay (AID 1963590). The method in brief: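 Agonist mode: compound added to CRE-bla HEK 293T cells (2,000/well, 18 h after plating) for 3 h at 37 C/5% CO2. Reporter activity detected via FRET beta-lactamase substrate, 2 h room-temperature loading.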
Test [14] can be described thus: cAMP Responsive Elements (CRE) small molecule antagonists, cell-based qHTS assay (AID 1963591; active = well fitted inhibition curve with a large enough effect in the signal ratio in the repeat runs, not every such curve was filed as active; the % refers to the signal ratio). The method in brief:
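Antagonist mode: compounds are added alongside the adenylyl cyclase activator NKH477 (0.25 uM final) to CRE-bla HEK293T cells for 3 h. LiveBLAzer FRET substrate, 2 h at room temperature, reports bla expression.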

Test [15] concerns the target Beta-2 adrenergic receptor (Homo sapiens) (UniProt P07550). As to the kind of experiment: Adrenergic beta2 receptor (ADRB2) small molecule antagonists, cell-based qHTS assay (AID 1963592). Note: series mostly up to about 92 µM; nearly all actives have a fitted effect of over 50% in size. The method in brief:
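Assay format: CHO-ADRB2 cells, 18-20hr seeding at 37C/5% CO2, then compound plus 1nM isoproterenol agonist mix for 0.5hr RT. Homogeneous time-resolved fluorescence cAMP detection after 1hr, expressed as 665/615 nm ratio.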

The target is the same in test [16]. The test is described as follows: Adrenergic beta2 receptor (ADRB2) small molecule agonists, cell-based qHTS assay (AID 1963593).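 Note: CHO cells stably overexpressing human ADRB2.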 The method in brief: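 CHO cells stably over-expressing ADRB2 were plated overnight at 37C, then dosed with compounds plus a stimulation mix containing 100uM IBMX and 25uM Ro-20-1724 for 0.5hr at room temperature. cAMP was measured by HTRF competition, 1hr.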

The target of test [17] is D(2) dopamine receptor (Homo sapiens) (UniProt P14416). The test is described as follows: Dopamine D2 receptor (DRD2) small molecule agonists, cell-based qHTS assay (AID 1963594). Note: nearly all actives have a fitted effect of over 35% in size. The method in brief: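 HEK293 cells stably expressing DRD2 were cultured 24 h at 37 C, then given Ro20-1724 (0.1 mM final) and compounds for 10 min at room temperature. NKH477 (200nM) was then added for 30 min. cAMP was read by HTRF.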
D(2) dopamine receptor (Homo sapiens), sequence (P14416 whole entry, looked up): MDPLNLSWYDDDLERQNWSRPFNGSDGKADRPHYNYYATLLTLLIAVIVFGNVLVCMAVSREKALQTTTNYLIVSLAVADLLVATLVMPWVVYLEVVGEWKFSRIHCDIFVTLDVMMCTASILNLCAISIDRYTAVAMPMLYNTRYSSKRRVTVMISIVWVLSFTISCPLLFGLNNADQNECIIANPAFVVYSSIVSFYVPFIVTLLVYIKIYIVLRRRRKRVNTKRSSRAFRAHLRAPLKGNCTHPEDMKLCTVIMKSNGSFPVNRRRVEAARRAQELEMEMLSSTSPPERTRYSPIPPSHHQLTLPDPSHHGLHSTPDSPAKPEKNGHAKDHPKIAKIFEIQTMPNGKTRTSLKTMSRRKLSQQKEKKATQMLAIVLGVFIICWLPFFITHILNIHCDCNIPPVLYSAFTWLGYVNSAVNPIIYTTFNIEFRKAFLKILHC

For test [18] the target is unchanged. The test is described as follows: Dopamine D2 receptor (DRD2) small molecule antagonists, cell-based qHTS assay (AID 1963595; active = well fitted inhibition curve with a large enough effect in the signal ratio in the repeat runs, with a control signal flat; the % refers to the signal ratio). The method in brief:
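Readout: HTRF cAMP, cAMP-d2 competing with cellular cAMP for anti-cAMP cryptate, read after 1 h. Cells: DRD2-HEK293. Conditions: 0.1 mM Ro20-1724, 12 nM quinpirole, 200 nM NKH477, 30 min RT.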

A number with no mark means an inactive call. Records with an inconclusive call do not appear. Activity calls are given as the source filed them. Unless noted, calls come from the whole dose curve.

Beta-2 adrenergic receptor (Homo sapiens), sequence (P07550 whole entry, looked up): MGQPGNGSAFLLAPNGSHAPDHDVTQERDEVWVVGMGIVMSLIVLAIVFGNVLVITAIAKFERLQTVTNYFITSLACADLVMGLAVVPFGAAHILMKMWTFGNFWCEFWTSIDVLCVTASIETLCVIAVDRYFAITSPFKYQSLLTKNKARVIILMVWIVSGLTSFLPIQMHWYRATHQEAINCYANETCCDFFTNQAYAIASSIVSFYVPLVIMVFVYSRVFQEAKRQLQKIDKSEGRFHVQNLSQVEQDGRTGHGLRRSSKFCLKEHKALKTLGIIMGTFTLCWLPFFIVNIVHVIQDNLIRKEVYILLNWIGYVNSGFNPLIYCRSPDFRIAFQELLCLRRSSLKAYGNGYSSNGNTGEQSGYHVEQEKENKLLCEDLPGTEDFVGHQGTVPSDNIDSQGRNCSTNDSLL
5-hydroxytryptamine receptor 2A (Homo sapiens), sequence (P28223 whole entry, looked up): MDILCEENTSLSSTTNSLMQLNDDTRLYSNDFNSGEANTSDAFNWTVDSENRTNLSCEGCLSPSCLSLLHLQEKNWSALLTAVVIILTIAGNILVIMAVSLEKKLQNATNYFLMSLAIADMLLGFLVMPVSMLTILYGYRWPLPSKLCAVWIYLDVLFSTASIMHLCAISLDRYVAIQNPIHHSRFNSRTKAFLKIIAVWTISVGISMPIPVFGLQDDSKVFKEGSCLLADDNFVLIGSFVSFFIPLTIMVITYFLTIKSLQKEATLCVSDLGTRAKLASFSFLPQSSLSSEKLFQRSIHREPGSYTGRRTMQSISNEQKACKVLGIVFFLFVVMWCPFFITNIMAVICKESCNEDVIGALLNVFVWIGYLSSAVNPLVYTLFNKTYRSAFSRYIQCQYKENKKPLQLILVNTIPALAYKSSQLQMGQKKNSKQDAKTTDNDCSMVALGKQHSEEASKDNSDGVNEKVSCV
Muscarinic acetylcholine receptor M1 (Homo sapiens), sequence (P11229 whole entry, looked up): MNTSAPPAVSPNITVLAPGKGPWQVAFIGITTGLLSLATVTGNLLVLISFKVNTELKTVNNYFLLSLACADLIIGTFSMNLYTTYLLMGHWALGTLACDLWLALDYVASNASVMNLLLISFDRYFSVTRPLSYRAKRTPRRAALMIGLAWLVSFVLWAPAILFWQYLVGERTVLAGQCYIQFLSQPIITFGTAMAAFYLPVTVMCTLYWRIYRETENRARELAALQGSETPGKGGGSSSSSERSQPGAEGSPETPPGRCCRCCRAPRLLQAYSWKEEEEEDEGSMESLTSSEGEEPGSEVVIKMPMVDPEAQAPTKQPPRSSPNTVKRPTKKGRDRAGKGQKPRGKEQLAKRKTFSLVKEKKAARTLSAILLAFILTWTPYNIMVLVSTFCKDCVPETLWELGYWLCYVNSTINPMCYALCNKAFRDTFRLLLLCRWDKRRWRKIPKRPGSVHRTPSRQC

With `c1ccc(CN(Cc2ccccc2)Cc2ccccc2)cc1`, the Potency result in [1], in test [3], in test [4], in test [5], in test [6] and in test [7] was “inactive” each time. Moreover, the Potency entry in test [8], in [9], in test [10], in [11], in [12] and in test [13] was “inactive” throughout. The Potency entry in test [14], in test [15], in [16], in test [17] and in test [18] was “inactive” each time. Also, in test [2], the Potency was 54.4 µM (active).
As for `Clc1sc(Cl)c(Cl)c1Cl`, the Potency entry in test [1], in test [2], in [3], in test [4], in [5] and in test [6] was “inactive” throughout. Besides, the Potency entry in test [7], in [8], in [9], in test [10], in test [11] and in test [12] was “inactive” throughout. The Potency entry in test [13], in test [14], in test [15], in [16], in [17] and in test [18] was “inactive” each time.
`CC(CC=O)CCCC(C)(C)O` (configuration not stated): the Potency result in test [1], in [2], in [3], in test [4], in test [5] and in test [6] was “inactive” in each case. Besides, the Potency result in test [7], in test [8], in test [9], in test [10], in [11] and in test [12] was “inactive” in each case. The Potency entry in test [13], in test [14], in [15], in test [16] and in test [18] was “inactive” throughout.
In the case of `C=C(C)C1CC=C(C)C(=O)C1` (configuration not stated), the Potency result in test [1], in test [2], in test [3], in test [4], in test [5] and in test [7] was “inactive” each time. For the same molecule, the Potency result in test [8], in test [9], in test [10], in test [11], in test [12] and in test [13] was “inactive” in each case. Moreover, the Potency entry in [14], in test [15], in [16], in [17] and in test [18] was “inactive” each time. Moreover, the Potency in test [6] is 32.2 µM (active).
Consider `CC(C)(C)Cl`, for which the Potency result in [1], in [2], in [3], in test [4], in [5] and in test [6] was “inactive” throughout. Also, the Potency entry in test [7], in test [8], in [9], in [10], in [11] and in test [12] was “inactive” in each case. Moreover, the Potency entry in test [13], in [14], in [15], in test [16], in test [17] and in [18] was “inactive” each time.
For the molecule `CCCC1CCC(=O)CC1`, the Potency entry in test [1], in [2], in test [3], in [4], in test [5] and in test [6] was “inactive” in each case. Also, the Potency entry in test [7], in [8], in [9], in test [10], in test [11] and in [12] was “inactive” throughout. In addition, the Potency entry in test [13], in test [14], in test [15], in [16], in test [17] and in test [18] was “inactive” each time.
With `Cc1ccc(N)cc1S(=O)(=O)O`, the Potency result in [1], in test [2], in [3], in test [4], in [5] and in [6] was “inactive” each time. In addition, the Potency entry in [7], in test [8], in test [9], in test [10], in test [11] and in test [12] was “inactive” in each case. For the same molecule, the Potency result in test [13], in test [14], in test [15], in test [16], in test [17] and in [18] was “inactive” throughout.
In the case of `O=C(O)CCSSCCC(=O)O`, the Potency result in [1], in [2], in test [3], in test [4], in [5] and in test [6] was “inactive” each time. Also, the Potency result in test [7], in [8], in test [9], in test [10], in test [11] and in [12] was “inactive” each time. The Potency entry in [13], in test [14], in test [15], in [16] and in test [18] was “inactive” each time.

Source of the values: PubChem BioAssay (Tox21).
